Measurements from PubChem BioAssay AID624169 (The Scripps Research Institute Molecular Screening Center, 2012).
The campaign covered roughly 360,000 compounds. About 2,400 (0.67%) were called active. Shown is part of a subset that was picked to be rich in actives. A number with no mark means an inactive call.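 Rule for the calls: active = activation above a run cutoff, the mean activation of all tested compounds plus 3 SD (cut at about 14% in these data); inactive = the rest.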

molecular target: 5-hydroxytryptamine receptor 2A (Mus musculus) (UniProt P35363); assay: mouse Htr2a agonists via beta-arrestin recruitment, primary screen, cell-based, luminescence (AID 624169); details: CHO-K1 mHTR2A beta-arrestin complementation, at 7.6 µM, hits give high values, percent of 30 µM serotonin response;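 note: 0% = plate median of compound wells and 100% = 30 µM serotonin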
Sequence (P35363 whole entry, looked up): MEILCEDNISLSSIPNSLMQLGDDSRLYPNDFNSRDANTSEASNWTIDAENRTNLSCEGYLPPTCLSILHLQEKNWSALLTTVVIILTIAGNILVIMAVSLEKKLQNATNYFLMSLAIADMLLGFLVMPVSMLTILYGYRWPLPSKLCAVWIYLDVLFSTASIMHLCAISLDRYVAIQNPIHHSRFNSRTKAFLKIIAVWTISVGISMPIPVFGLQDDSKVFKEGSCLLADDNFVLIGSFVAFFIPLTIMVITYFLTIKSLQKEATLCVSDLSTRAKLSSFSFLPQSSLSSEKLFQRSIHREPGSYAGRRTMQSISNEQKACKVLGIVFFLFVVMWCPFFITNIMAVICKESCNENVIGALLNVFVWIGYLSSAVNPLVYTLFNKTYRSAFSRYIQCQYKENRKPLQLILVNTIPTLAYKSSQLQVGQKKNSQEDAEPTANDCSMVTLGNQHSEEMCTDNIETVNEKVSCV

SMILES | activation
CC(=O)c1sc(NC(=O)CCN2C(=O)C3CC=CCC3C2=O)nc1-c1ccccc1 (stereo unspecified) | -2.19%
CCC(C)N1CC(=O)N2Cc3[nH]c4ccccc4c3C[C@H]2C1=O (stereo partly specified) | -3.21%
Cc1ccc(C(=O)Nc2ccccc2-c2ccccc2)cc1S(=O)(=O)Nc1ccccc1 | 5.68%
O=C1N(Cc2ccc3c(c2)OCO3)c2ccccc2C1(O)c1c[nH]c2ccccc12 (stereo unspecified) | 4.88%
Cc1ccc(S(=O)(=O)N[C@H]2CCC[C@@H]2O)cc1 | 0.49%
COc1ccc(-c2nnc3n2CCCCC3)cc1 | -2.42%
O=C(COC(=O)CNC(=O)C1CCCCC1)NCc1ccccc1 | 4.87%
CC1CCN(C(=O)COC(=O)c2cc(S(=O)(=O)N3CCOCC3)ccc2Cl)CC1 | -1.57%
N#CCSc1nn(-c2ccc(F)cc2)c(=S)s1 | 15.4% (active)
CC1CCCC(NC(=O)c2cc(-c3ccncc3)nc3ccccc23)C1C (stereo unspecified) | -0.93%
COC(=O)[C@@H]1CCCN1C(=O)c1cc(COc2cccc3cccnc23)on1 | 2.24%
O=C(Nc1cccc2c1CCCC2)C1CCN(C(=O)NC2CCCCC2)CC1 | 2.77%
COc1cc(OC)c(OC)cc1CN1CCN(C(=O)c2cccc3ccccc23)CC1 | 0.49%
COc1ccc(Cn2c(=O)sc3ccccc32)cc1OC | 8.35%
CCOC(=O)c1cc(-c2ccccc2C)n(Cc2cc(C)no2)n1 | 22.5% (active)
CCn1c(SCC(=O)N2CCCC2=O)nc2ccccc21 | 15.3% (active)
CCCC1CCC(=NNC(=S)NCCc2ccccc2)CC1 (stereo unspecified) | 0.18%
CSc1nsc(SCC(=O)Nc2cc(C(=O)O)ccc2C)n1 | 15.6% (active)
Cc1cc(OCCN2CCCC2)cc(C(C)C)c1 | -5.99%

SMILES | activation
CCCCC(CC)CNC(=O)CCCCn1c(=O)[nH]c2ccsc2c1=O (stereo unspecified) | 15.6% (active)
CCc1ccc(OCC(=O)N(Cc2ccccc2)C2CCS(=O)(=O)C2)cc1 (stereo unspecified) | -6.02%
C=C1c2c(Cl)ccc(O)c2C(O)=C2C(=O)[C@]3(O)C(O)=C(C(N)=O)C(=O)[C@@H](N(C)C)[C@@H]3[C@@H](O)C12 (stereo partly specified) | -1.23%
CCCCn1c(SCC(=O)N2CCCC2=O)nc2cc(S(N)(=O)=O)ccc21 | 0%
Cc1ccc(Cc2c(C)nc3nc(SCC(=O)NCCN4CCOCC4)nn3c2C)cc1 | -7.66%
Cc1nc2ccc(NC(=O)C3CCCCC3)cc2s1 | 5.67%
Cc1oc2cc([N+](=O)[O-])c(O)c([N+](=O)[O-])c2c1C(=O)c1ccc(Br)cc1 | -3.12%
Cc1c(Br)c([N+](=O)[O-])nn1CC(=O)Nc1sc2c(c1C(=O)OC(C)C)CCC(C)C2 (stereo unspecified) | 2.43%
Cc1ccc(S(=O)(=O)NN=C2CC(C)(C)CC(=O)C2(C)C)cc1 | -0.12%
O=C(NCc1ccccc1Cl)C1CCN(S(=O)(=O)N2CCOCC2)CC1 | 2.15%
Cc1ccc2[nH]cc(CCCN3C(=O)c4ccccc4C3=O)c2c1 | -2.51%
CNCC(O)c1ccc(O)c(O)c1 (stereo unspecified) | 26.5% (active)
O=C(c1cccs1)N1CCN(Cc2ccc3c(c2)OCO3)CC1 | 25.9% (active)
COc1ccccc1/C=C/C(=O)NC(=S)N1CCOCC1 | -0.42%
CC(C)(C)NC(=O)NC(=O)CN1CCC(Cc2ccccc2)CC1 | 0.69%
CCCCCC(O)(CCN1CCCCC1)c1ccccc1 (stereo unspecified) | -1.22%
Cc1ccccc1CN1CCC(C(=O)Nc2ccc(Oc3cccnc3)cc2)CC1 | -1.91%
Cc1oc2nc(SCC(=O)NCc3cccnc3)nc(N)c2c1C | 0.74%
O=[N+]([O-])c1cccc(S(=O)(=O)N2CCCCCC2)c1 | -1.72%

SMILES | activation
N#CC1=C(SCc2ccc(C#N)cc2)N=C(N)C(c2nc(-c3ccccc3)cs2)C12CCCCC2 (stereo unspecified) | -0.07%
O=C(Nc1ccc2c(c1)[C@@H]1C[C@@H](CC(=O)N3CCCCC3)O[C@@H](CO)[C@@H]1O2)NC1CCCCC1 | 15.4% (active)
O=C(CNC(=O)c1cc(=O)[nH]c2ccccc12)Nc1ccc(F)c(F)c1 | -0.64%
C/C(CC(=O)NC(C)(C)C)=N\NC(=O)c1ccco1 | 5.46%
COc1ccc(CN2CC(C(=O)NCCN3CCN(c4ccccc4F)CC3)CC2=O)cc1 (stereo unspecified) | -3.29%
CCn1cc(C(=O)N2CC=C(c3ccccc3)CC2)c(=O)c2ccc(C)nc21 | -3.76%
Cc1cc(C)cc(NC(=O)COc2coc(CN3CCN(c4ccccc4)CC3)cc2=O)c1 | 6.93%
COC(=O)C[C@H]1C[C@@H]2c3cc(NC(=O)Nc4ccccc4)ccc3O[C@@H]2[C@@H](CO)O1 | 2.06%
OC(COCCC12CC3CC(CC(C3)C1)C2)CN1CCCCC1 (stereo unspecified) | -6.43%
COc1ccc(C2c3[nH]c4ccccc4c3C[C@H]3C(=O)N(CC(C)C)CC(=O)N23)c(OC)c1 (stereo partly specified) | 26.6% (active)
CC1C(C)N(C(=O)CCl)c2ccccc2N1C(=O)CCl (stereo unspecified) | -1.04%
Cc1ccc2nc(NC(=O)C3CCN(S(=O)(=O)c4ccc5c(c4)oc(=O)n5C)CC3)sc2c1 | -3.71%
CS(=O)(=O)c1ccc2nc(NC(=O)C3CCCCC3)sc2c1 | 14.9% (active)
OCC1(Cc2ccccc2)CCN(Cc2cc3ccccc3o2)CC1 | 19.6% (active)
Cc1cccc(N2CC(C)Cn3c2nc2c3c(=O)n(CC(=O)OCc3ccccc3)c(=O)n2C)c1 (stereo unspecified) | 0.76%
O=C(c1ccco1)N(Cc1nc2ccccc2c(=O)[nH]1)C1CCCC1 | 3.03%
CC(=O)c1ccc(OCC(O)CN2CCN(S(=O)(=O)c3cccc(Br)c3)CC2)cc1 (stereo unspecified) | 1.8%
O=C(Cc1cccs1)NCc1cccc(C(F)(F)F)c1 | -6.31%
